# The sample as a whole holds a higher share of hits than the screen did.
# Shiga toxin inh = blocks Shiga toxin action in Vero cells; hit rate 9.2% among 290,000; Vero cells, Shiga toxin protein synthesis inhibition reporter; inhibition, % at 38.7 µM; in the data active = inhibition mostly above about 28%, no sharp cut-off; inactive = mostly below about 43%; note: 0% is about no effect
# Giardia FBPA inh = inhibitors of Giardia lamblia fructose-1,6-bisphosphate aldolase | A8B2U2 | purified Giardia FBPA | Potency, µM (titrated, usually from 59.6 µM), for inactives: at the top dose activity, negative = inhibition, hits mostly inhibitors | hit rate 0.71% among 290,000; note: potency is the fitted concentration of half-maximal effect; % is set by controls: 0 for no effect and ±100 for the full control effect; nearly all actives have a fitted effect of over 55% in size
# Target sequence (A8B2U2 whole entry, looked up): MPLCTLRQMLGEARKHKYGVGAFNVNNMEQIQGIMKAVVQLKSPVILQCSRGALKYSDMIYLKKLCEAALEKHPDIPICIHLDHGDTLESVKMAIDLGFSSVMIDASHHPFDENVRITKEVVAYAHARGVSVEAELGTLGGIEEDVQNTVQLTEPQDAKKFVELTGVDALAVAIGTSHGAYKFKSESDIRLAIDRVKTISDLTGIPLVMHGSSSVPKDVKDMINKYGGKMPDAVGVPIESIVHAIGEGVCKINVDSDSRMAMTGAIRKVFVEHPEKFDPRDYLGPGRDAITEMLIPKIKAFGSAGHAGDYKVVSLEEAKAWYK
#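 Giardia FBPA (40 nM reagent) was preincubated 10 min at RT with compound (up to 57.5 uM final), then substrate plus GAPDH/TPI/NAD/arsenate coupling system with diaphorase/resazurin was added; resorufin fluorescence (525/598 nm) was read after 20 min.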
# LmPK inh = inhibitors of Leishmania mexicana pyruvate kinase; purified LmPK, Kinase-Glo ATP luminescence, 1 h; Potency, µM (top dose mostly 57.5 µM), for inactives: at the top dose activity change, negative = inhibition, hits mostly inhibitors; hit rate 0.37% among 290,000; note: potency is the fitted concentration of half-maximal effect; % is set by controls: 0 for no effect and ±100 for the full control effect
#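 Kinase-Glo luminescence read after 1 h RT reaction of 0.1 nM LmPK with 0.5 mM PEP and 0.1 mM ADP. Activity scaled between uninhibited and enzyme-free controls.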
# Cycloheximide cs = counter-screen for Shiga toxin inhibitors: cycloheximide protein synthesis inhibition; cell reporter, cycloheximide protein synthesis inhibition counterscreen; max response, %; hit rate 12% among 300,000; in the data active = max response mostly above about 13%, no sharp cut-off; inactive = mostly below about 14%; note: read at 38.3 µM for the half of the compounds with a filed dose; 0% is about no effect
# TbPYK inhibitor = inhibitors of Trypanosoma brucei pyruvate kinase | Q57TT1 | TbPYK enzyme, Kinase-Glo Plus ATP luminescence, 45 min | Potency, µM (series often up to 76.8 µM), without a hit: at the highest dose activity, negative = inhibition, actives largely listed as inhibitors | hit rate 0.12% among 410,000 | AID 624173; note: potency is the fitted concentration of half-maximal effect; % is set by controls: 0 for no effect and ±100 for the full control effect; nearly all actives have a fitted effect of over 50% in size
#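 TbPYK + substrate in 50 mM TEA pH 7.2, 100 mM KCl, 10 mM MgCl2, 0.05% BSA, 0.01% Tween-20; cpd pinned; ADP 130 uM final; 45 min RT; Kinase-Glo Plus 10 min; luminescence endpoint.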
# Sm TGR block = S. mansoni TGR enzyme inhibition; Q962Y6; purified TGR, DTNB reduction, TNB absorbance 405 nm; Potency, µM (doses to about 114 µM), without a hit: top-dose activity change, negative = inhibition, actives largely listed as inhibitors; hit rate 3% among 360,000; note: potency is the fitted concentration of half-maximal effect; % is set by controls: 0 for no effect and ±100 for the full control effect; nearly all actives have a fitted effect of over 60% in size
#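 First, TGR (20 nM dispensed) and NADPH were mixed with compound. Second, a 15 min room-temperature incubation followed. Third, further NADPH and then DTNB were added to start the reaction. Finally, TNB absorbance was monitored kinetically.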
# An asterisk follows results filed as active; ? = inconclusive; · = no result given; + = active, no number. Unless noted, calls come from the whole dose curve; as a rule, active = well fitted curve in the direction sought with a large enough effect; inconclusive = small, poorly fitted or top-dose-only effect, or another doubt; inactive = no such curve, though single readings can be large; an effect the other way counts as inactive or inconclusive.
SMILES,Shiga toxin inh,Giardia FBPA inh,LmPK inh,Cycloheximide cs,TbPYK inhibitor,Sm TGR block
COc1ccc(NC(=O)N2CC3(CCN(C(=O)c4cnccn4)CC3)C2)cc1,·,0%,·,·,6%,·
COc1ccc(OCc2cc(C(=O)N(C)C(C)c3ccon3)no2)c(Cl)c1 (stereo not given),73*,·,-13%,34*,-3%,?
CC(=O)c1sc(NC(=O)C=C(C)C)nc1C,66*,-5%,?,44*,-3%,2%
Cc1ccc(C(C)C)c(OCc2nc(-c3nonc3N)no2)c1,101*,-6%,12%,28*,-1%,8%
N#Cc1nc(-c2ccc(COc3ccccc3)o2)oc1NCc1cccnc1,·,·,·,·,4%,0%
COc1ccc(C(=O)OCC[N+]2(C)CCCCC2)cc1,107*,2%,-1%,44*,-4%,1%
COc1ccccc1NC(=O)c1ccccc1NC(=O)c1ccccc1C(=O)O,·,2%,7%,16*,-7%,17%
CCOc1cccc(NC(=O)C(Cc2cccs2)c2nn[nH]n2)c1 (stereo not given),-4,-8%,1%,2,·,1%
O=C(COc1ncnc2cc(Cl)ccc12)c1ccccc1,98*,-10%,-2%,45*,0%,-13%
Cc1c(C(=O)OC(C)C)sc(NC(=O)C2c3ccccc3Oc3ccccc32)c1C(=O)OC(C)C,·,·,·,·,-3%,0%
COc1ccc(C2NC(=O)N(C)C3=C2C(=O)N(c2ccccc2)C3)cc1 (stereo not given),·,·,·,·,2%,-8%
O=C(CCN1CCCC1)c1cccs1,-6,-6%,12%,6,-1%,0%
O=C(CCN1C(=O)c2ccccc2C1=O)Nc1ccc(-c2cn3ccsc3n2)cc1,52*,9%,1%,33*,-10%,2%
CCOC(=O)c1c(C)[nH]c(C(=O)OC(C)C(=O)Nc2ccccc2OC)c1C (stereo not given),-8,-6%,7%,3,-2%,9%
O=C(Cn1c(Cn2c(-c3cnccn3)nc3ccccc32)nc2ccccc21)c1ccc(OC(F)(F)F)cc1,·,·,·,·,3%,·
CN1c2ccccc2C(C)(C)C12CCCC(=O)N2 (stereo not given),-18,?,4%,-2,-17%,20µM*
O=C(Nc1ccc(Br)cc1F)c1ccncc1,56*,1%,-2%,25*,-4%,-3%
COc1cccc(CSc2nc3ccncc3n2CC(=O)Nc2ccc(OC)c(OC)c2OC)c1,·,·,·,·,-6%,4%
O=C(NCCCc1ccccc1)c1ccc(CS(=O)Cc2ccccc2Cl)o1 (stereo not given),-6,8%,1%,-1,2%,?
Cn1ccc2cc(NC(=O)Nc3cccnc3)ccc21,49*,-14%,·,30*,-11%,·
COC(=O)CC1C(C)(C)C(=O)C2CC3=C(CC[C@]4(C)C3=CC(=O)OC4c3ccoc3)[C@@]1(C)C2=O (stereo not given in full),·,-4%,·,·,·,·
O=c1[nH]c2ccccc2cc1-c1nnn(-c2ccc(Cl)c(Cl)c2)n1,·,·,·,·,-6%,·
COc1ccc(CCNC(=O)CSc2nnc(-c3ccccc3)c3ccccc23)cc1OC,-15,-1%,-3%,-1,5%,-14%
O=C(CNC(=O)c1ccco1)NCC(=O)OCc1ccc(C(=O)Oc2ccc(Cl)cc2)cc1,2,3%,1%,1,·,0%
CCN1C(=O)[C@@H]2[C@@H](c3ccc(-c4ccc(Cl)c(Cl)c4)c(OC)c3)N3CCC[C@@]3(C(=O)OC)[C@@H]2C1=O,·,·,·,·,-9%,35µM*
SMILES,Shiga toxin inh,Giardia FBPA inh,LmPK inh,Cycloheximide cs,TbPYK inhibitor,Sm TGR block
Cc1ccc(C)c(N2CCN(CCCNC(=O)c3cnn(-c4ccccc4Cl)c3C3CCN(C(=O)OC(C)(C)C)CC3)CC2)c1,·,·,·,·,-2%,0%
O=C(O)/C=C/c1ccccc1,·,·,·,·,4%,·
Cn1c(=O)[nH]c2nnc(-c3ccc(Cl)c(Cl)c3)nc2c1=O,50*,?,?,25*,2%,0%
COc1ccc(NC(=O)c2nc[nH]c2C(=O)NCCCCCNC(=O)OC(C)(C)C)cc1,·,·,·,·,·,-9%
C=CCOc1ccc(/C=N/Nc2ccccn2)cc1OC,101*,-6%,1%,57*,-9%,6%
c1ccc2c(c1)Oc1cccc3cccc-2c13,25*,-6%,2%,12*,7%,15%
Cc1ccc(C)c(NC(=O)c2nc(S(=O)(=O)Cc3ccc(F)cc3)ncc2Cl)c1,·,·,·,·,1%,2.5µM*
Cc1cc(C)n2nc(SCC(=O)c3ccccc3)nc2n1,33,-10%,-12%,14*,-1%,-34%
CCOc1ccccc1N1CCN(CC(=O)Nc2ccnn2C2CCCC2)CC1,·,·,·,·,3%,4%
Cc1cccc(CS(=O)(=O)c2ncc(Cl)c(C(=O)Nc3nnc(C(C)C)s3)n2)c1,45*,·,4%,54*,8%,40µM*
CCOC(=O)C1CCN(C(=O)c2cc3c(s2)-c2ccccc2OC3)CC1,40*,-1%,1%,21*,-2%,2%
COc1ccc(Cn2c(SCC(=O)NCc3ccco3)nc3ccsc3c2=O)cc1,-40,4%,4%,17*,2%,?
Cc1cc(/C=C2\C(=O)NC(=O)N(c3ccccc3)C2=O)c(C)n1-c1ccc(C(=O)O)c(Cl)c1,-2,-21%,-4%,1,-13%,28µM*
COC(=O)c1ccc(NC(=O)CC2C(=O)N(c3ccccc3)C(=O)N2C2CCCC2)cc1 (stereo not given),·,·,·,·,-1%,-9%
O=C1c2ccccc2C(=O)c2c1oc(C(F)(F)F)c2C(=O)c1ccccc1,30,3%,0%,24*,-9%,-33%
COc1ccc(Nc2nnc(SCC(=O)c3cc(C)n(CC4CCCO4)c3C)s2)cc1 (stereo not given),112*,-12%,1%,43*,-9%,-4%
O=C(O)c1cc(=O)c2cc(Cl)ccc2[nH]1,-6,1%,·,9,·,·
Cc1ccc(C(=O)NNC(=O)c2ccco2)cc1,+,3%,-2%,39*,-9%,10%
COc1cc(SC)ccc1C(=O)Nc1ccc(Cl)cn1,77*,-11%,-18%,33*,-5%,11%
N#Cc1c(/N=C/C2C(=O)NC(=S)NC2=O)sc2c1CCCC2,-6,?,-2%,1,?,?
CC(=O)Nc1ccc2oc(C)nc2c1,6,-4%,-6%,-1,-13%,9%
O=C1c2ccccc2N2C(=O)c3ccccc3C2N1O (stereo not given),14,-7%,-1%,-2,-7%,0%
CC(=O)N1CC(=O)N=C1SCC(=O)Nc1nc(C)c(-c2ccccc2)s1,37*,-15%,0%,33*,2%,-34%
COc1cc(C(=O)NC(C)Cc2cccs2)cc(OC)c1OC (stereo not given),-5,6%,4%,-3,1%,-3%

# Screening data as filed in PubChem.
